Screens from PubChem.
A selection: hits, their analogues and other compounds. The true share with any hit is near 31%.
CYP2C19 inh: inhibitors of human CYP2C19; CYP2C19 Supersomes, luciferin-H EGE luminescence, 30 min; inhibition, % at 5 µM; actives 21% (n = 96,000); AID 778;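 active = CYP2C19 inhibition above a set limit at 5 µM in the primary screen, cut at about 50% in these data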;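 note: plate controls were negative control wells for no effect and 2.5 mM tranylcypromine positive control for full effect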
CYP2C19 activ: cytochrome P450 2C19 (human) activation. 96,000 tested, under 10 active. activation factor at 5 µM. recombinant CYP2C19, luciferin-H EGE luminescence; hits give high values; 0 = fully inhibited enzyme, 1 = untreated enzyme. P33261;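 active = activation factor of at least 2 at 5 µM in the primary screen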;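 note: 0 = wells with 2.5 mM tranylcypromine and 1 = vehicle-only wells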
CYP2C9 inh: human CYP2C9 inhibition; P11712; CYP2C9 Supersomes, luciferin-H conversion, luminescence; inhibition, % at 5 µM; actives 20% (n = 96,000); AID 777;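 active = blocking of liver enzyme CYP2C9 beyond about 50% at 5 µM, limit read from the data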
Target sequence (P11712 whole entry, looked up): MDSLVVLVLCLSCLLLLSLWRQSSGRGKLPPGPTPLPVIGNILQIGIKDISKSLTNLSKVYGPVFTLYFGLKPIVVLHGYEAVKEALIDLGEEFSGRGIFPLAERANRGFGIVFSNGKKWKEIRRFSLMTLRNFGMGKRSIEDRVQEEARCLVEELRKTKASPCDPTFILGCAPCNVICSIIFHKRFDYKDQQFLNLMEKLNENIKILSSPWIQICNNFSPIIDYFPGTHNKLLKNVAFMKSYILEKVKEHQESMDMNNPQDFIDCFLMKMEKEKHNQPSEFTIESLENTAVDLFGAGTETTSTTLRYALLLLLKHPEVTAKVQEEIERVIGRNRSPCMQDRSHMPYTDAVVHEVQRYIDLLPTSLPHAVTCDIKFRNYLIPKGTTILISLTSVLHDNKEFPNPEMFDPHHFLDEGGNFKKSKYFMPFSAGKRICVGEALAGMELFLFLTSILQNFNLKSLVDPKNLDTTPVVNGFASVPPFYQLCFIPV
CYP2C9 act: activators of human CYP2C9 | P11712 | recombinant CYP2C9, luciferin-H conversion, luminescence; hits give high values; factor 1 = untreated enzyme, 0 = blocked | activation factor at 5 µM | actives 1.4% (n = 96,000) | AID 1024;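 active = activation factor of 2 or more for CYP2C9 at a 5 µM dose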;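 note: 0 = sulfaphenazole-blocked wells and 1 = vehicle-only wells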
An asterisk follows results filed as active.

What do the screens show for `CC(C)(C)c1nnc2sc(SCC(=O)c3cccs3)nn2c1=O`?
CYP2C19 inh: 26.4; CYP2C19 activ: 0.7; CYP2C9 inh: 95.5*; CYP2C9 act: 0

What do the screens show for `O=C(CN1CCN(C(=O)c2ccco2)CC1)Nc1cc(Cl)ccc1Cl`?
CYP2C19 inh: 19.7; CYP2C19 activ: 0.8; CYP2C9 inh: 29.9; CYP2C9 act: 0.7

What do the screens show for `O=C(CCS(=O)(=O)c1ccc(Cl)cc1)N1CCN(c2ccccc2F)CC1`?
CYP2C19 inh: 17.5; CYP2C19 activ: 0.8; CYP2C9 inh: 12.6; CYP2C9 act: 0.9

Results for COc1ccc(NC(=O)CN2CCN(CC(=O)Nc3ccccc3Cl)CC2)cc1Cl ?
CYP2C19 inh: 91.3*; CYP2C19 activ: 0.1; CYP2C9 inh: 57.1*; CYP2C9 act: 0.4

How did COc1ccc(CCN(Cc2cccs2)S(=O)(=O)c2ccc(-n3cnnn3)c(OC)c2)cc1OC do in these assays?
CYP2C19 inh: 50.1*; CYP2C19 activ: 0.5; CYP2C9 inh: 55.1*; CYP2C9 act: 0.4

What do the screens show for `COc1ccccc1C1CC(c2cccs2)=Nc2ccccc2S1` (configuration not stated)?
CYP2C19 inh: 89.9*; CYP2C19 activ: 0.1; CYP2C9 inh: 80.5*; CYP2C9 act: 0.2

How did Cc1ccc(CN2C(=O)CCC2C(=O)NC(C)C)cc1 (configuration not stated) do in these assays?
CYP2C19 inh: -0.1; CYP2C19 activ: 1; CYP2C9 inh: -6.9; CYP2C9 act: 1.1

How did Cc1ccc(C(=O)Nc2ccon2)cc1S(=O)(=O)N1CCOCC1 do in these assays?
CYP2C19 inh: -6.6; CYP2C19 activ: 1.1; CYP2C9 inh: 2.4; CYP2C9 act: 1

What do the screens show for `O=C(NCCc1ccc(Cl)cc1)C1CCN(C(=O)c2sccc2-n2cccc2)CC1`?
CYP2C19 inh: 44.1; CYP2C19 activ: 0.6; CYP2C9 inh: 52.2*; CYP2C9 act: 0.5

Results for CC(C)C(=O)NC(c1ccccc1Cl)c1c(O)ccc2ccccc12 (configuration not stated) ?
CYP2C19 inh: 21.9; CYP2C19 activ: 0.8; CYP2C9 inh: 12.0; CYP2C9 act: 0.9

How did CC(=O)c1c(C)[nH]c(C(=O)OCC(=O)Nc2cc(C(F)(F)F)ccc2N2CCOCC2)c1C do in these assays?
CYP2C19 inh: 34.8; CYP2C19 activ: 0.7; CYP2C9 inh: 58.3*; CYP2C9 act: 0.4

How did CN(C)C(=O)c1ccccc1Sc1ccc(Cl)cc1Cl do in these assays?
CYP2C19 inh: 94.9*; CYP2C19 activ: 0.1; CYP2C9 inh: 57.7*; CYP2C9 act: 0.4

What do the screens show for `CCC(=O)c1cc2c(cc1NC(=O)c1ccc(C)cc1)OCCO2`?
CYP2C19 inh: -0.8; CYP2C19 activ: 1; CYP2C9 inh: 22.8; CYP2C9 act: 0.8

What do the screens show for `Cc1cc(C)cc(-n2c(C)cc(/C=N/NC(=O)c3cccc([N+](=O)[O-])c3C)c2C)c1`?
CYP2C19 inh: 22.2; CYP2C19 activ: 0.8; CYP2C9 inh: 52.6*; CYP2C9 act: 0.5

How did COc1ccc(CCNS(=O)(=O)c2ccc3c(c2)CCN3C(=O)C2CC2)cc1OC do in these assays?
CYP2C19 inh: 45.0; CYP2C19 activ: 0.6; CYP2C9 inh: 66.4*; CYP2C9 act: 0.3

Results for COc1ccc(NC(=O)c2[nH]c(C)c(C(C)=O)c2C)cc1Cl ?
CYP2C19 inh: 24.2; CYP2C19 activ: 0.8; CYP2C9 inh: -14.1; CYP2C9 act: 1.1

How did COC(=O)c1nnn(-c2nonc2N)c1CSc1nc2ccccc2s1 do in these assays?
CYP2C19 inh: 52.3*; CYP2C19 activ: 0.5; CYP2C9 inh: 48.9; CYP2C9 act: 0.5

Results for O=C(Nc1cc(C(F)(F)F)ccc1N1CCOCC1)c1ccccc1F ?
CYP2C19 inh: 8.2; CYP2C19 activ: 0.9; CYP2C9 inh: -6.7; CYP2C9 act: 1.1

How did CCOC(=O)CSc1nnc(Cc2ccc(OC)cc2)n1-c1ccccc1 do in these assays?
CYP2C19 inh: 20.8; CYP2C19 activ: 0.8; CYP2C9 inh: 32.8; CYP2C9 act: 0.7

What do the screens show for `Cc1nc2ncnn2c(C)c1CCC(=O)N1CC(C)CC(C)C1` (configuration not stated)?
CYP2C19 inh: 5.0; CYP2C19 activ: 0.9; CYP2C9 inh: -6.2; CYP2C9 act: 1.1

What do the screens show for `c1ccc(CCNc2ccc3nncn3n2)cc1`?
CYP2C19 inh: 64.0*; CYP2C19 activ: 0.4; CYP2C9 inh: -8.7; CYP2C9 act: 1.1

What do the screens show for `C=CCc1ccc(OCCOCCN(C)C)c(OC)c1`?
CYP2C19 inh: 8.6; CYP2C19 activ: 0.9; CYP2C9 inh: 4.4; CYP2C9 act: 1

Results for C=C(C)CN1C(=O)C(O)(CC(=O)c2ccc3c(c2)OCCO3)c2ccccc21 (configuration not stated) ?
CYP2C19 inh: 81.7*; CYP2C19 activ: 0.2; CYP2C9 inh: 40.0; CYP2C9 act: 0.6

What do the screens show for `Cc1cc(C)n(C(=O)CN2C(=O)c3ccccc3C2=O)n1`?
CYP2C19 inh: 6.0; CYP2C19 activ: 0.9; CYP2C9 inh: 15.9; CYP2C9 act: 0.8
